From PubChem BioAssay (EPA / NIEHS)
Active and inactive are the calls of the source. The calls were made as follows: active = hit-call score of the fitted dose curve at least 0.9, where 1 is the maximum; inactive = score below 0.9.

Each compound was assayed on Cyclin D1 (CCND1), CCND1 (gene 595) (assay: LTEA_HepaRG_CCND1: Life Technologies and Expression Analysis (LTEA) Assay for Cyclin D1 (CCND1) using HepaRG (AID 2283451;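 as to AC50: TaqMan qRT-PCR transcript level normalised to ACTB GAPDH and POLR2A housekeeping genes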)). Details: mRNA level, 48 h; actives raise or lower the signal.
Protocol: LTEA_HepaRG is a cell based, multiplexed-readout assay that uses HepaRG, a human liver cell line, with measurements taken at 48 hours after chemical dosing on a 96-well plate.LTEA_HepaRG_CCND1 is one of 102 assay component(s) measured in the LTEA HepaRG cell culture assay. It is a marker of Cell proliferation, survival, death.Data from the assay component LTEA_HepaRG_CCND1 was analyzed into 1 endpoint. This assay endpoint, LTEA_HepaRG_CCND1, was analyzed with bidirectional fitting relative to DMSO as the negative control and baseline of activity. Using a type of inducible reporter, measures of mRNA induction for gain or loss-of-signal activity can be used to understand regulation of transcription factor activity. To generalize the intended target to other relatable targets, this assay endpoint is annotated to the cell cycle intended target family, where the subfamily is Cell proliferation, survival, death.
A total of 1060 chemcials from the ToxCast library were tested in eight-point concentration-response experiments. Cell culture and cytotoxicity assays were conducted at Thermo Fisher Scientific's Custom Services facility (Madison, WI). A single lot of human HepaRG cells (Thermo Fisher Scientific, Frederick, MD) was used for the cell culture experiments. 96-well format collagen type I coated plates of human HepaRG cells were prepared using established methods. Briefly, cryopreserved HepaRG cells were thawed, plated at a density of approximately 100,000 cells/well in HepaRG Thaw, Plate, and General Purpose media (HPRG770, Thermo Fisher Scientific), and incubated for 48 hours. 0.5% DMSO was selected as vehicle control to balance the requisite need of DMSO in HepaRG cultures to maintain differentiation (for example, baseline metabolism, proportions of hepatocytes vs. cholangiocytes), while enabling further hepatic receptor pathway activation (for example, PXR and CAR) in response to chemical exposure. 48 hours after plating, the culture medium was replaced with HepaRG Serum-Free Incudtion Media. Cells were exposed to each test chemical in duplicate and maintained in CO2 incubators for another 48 hours. Chemical plates were thawed to room temperature and 200x concentrations of treatment groups were prepared. 8-point conentration-reponse curves were made with the highest exposure at 100 uM, followed by half-log dilutions, all in 0.5% DMSO. Each test plate contained variouse controls, induction positive controls (1mM phenobarbital), cytotoxicity positive controls ([…] aflatoxin B1), vehicle controls (0.5% DMSO), and total lysis controls (0.5% DMSO). Cell morphology images were taken using an Essen IncuCyte FLR automated microscope, with six 96-well plates imaged in about 24 minutes. Images were captured and exported and JPEG files. Spent culture media was transfered to black-well plates for the LDH assay, and remaining media was sorted at -80 C for later use. Cells were treated with RLT buffer and frozen until shipped for gene expression analysis. Total RNA was isolated from the cell suspension in 75 uL of Buffer RLT (Qiagen, Germantown, MD 20874) by Quintiles/Expression Analysis (Durham, NC) using a custom isolation procedure. Total RNA from each plate well was transferred to a preamplification plate. Fluidigm's 96.96 Dynamic ArrayTM (Fluidigm, Amsterdam, the Netherlands) technology was used for gene expression analyses by quantitative reverse transcription polymerase chain reaction (qRT-PCR, performed by Quintiles/Expression Analysis, Durham, NC)89. Standard TaqManTM Assays (Applied Biosystems/ThermoFisher Scientific, Foster City, CA) were used to assess the expression of 93 genes selected based on their selectivity and sensitivity to important hepatic receptors known to be modulated by environmental chemicals; importance in human hepatocyte functionality; and hepatotoxicity. […]
For CCCCc1nc2cccnc2n1Cc1ccc(-c2ccccc2-c2nnn[nH]2)cc1, the outcome was “inactive”.
In the case of NC1CCCCC1, the outcome is reported as “inactive”.
In the case of CCCCCCCCCCCCCCCCO, the outcome is reported as “inactive”.
For CC(=O)OC1CC(C)OC(C)O1 (stereo not given), the outcome was “inactive”.
CCCCCCCC(=O)OC was tested, and the outcome was “inactive”.
For CN(C)C(=O)NC1(c2ccccc2)CCN(CC[C@@]2(c3ccc(F)c(F)c3)CN(C(=O)c3ccccc3)CCO2)CC1, the outcome was “inactive”.
C/C=C/C=C/C(=O)O was tested, and the outcome was “inactive”.
In the case of CCCC(=O)O, the outcome is reported as “inactive”.
In the case of O=C(N[C@@H](c1ccccc1)[C@@H]1CCCCN1)c1cccc(C(F)(F)F)c1Cl, the AC50 is reported as 16.6 µM (active).
Cn1cnc2c1c(=O)[nH]c(=O)n2C was tested, and the outcome was “inactive”.
With CC1(C)C(=O)NC(=O)N1CO the outcome was “inactive”.
With O=C1O[C@H]([C@H](O)CO)C(O)=C1O the outcome was “inactive”.
For O=C1OC(c2ccc(O)cc2)(c2ccc(O)cc2)c2ccccc21, the AC50 was 78.7 µM (active).
In the case of OCC(O)CO, the outcome is reported as “inactive”.
With CN(C)C(=O)NC1(c2ccccc2)CCN(CCC[C@]2(c3ccc(Cl)c(Cl)c3)CCCN(C(=O)c3ccccc3)C2)CC1 the AC50 was 22.7 µM (active).
With O=C(O)c1[nH]n(-c2ccc(S(=O)(=O)O)cc2)c(=O)c1N=Nc1ccc(S(=O)(=O)O)cc1 the outcome was “inactive”.
In the case of O=C(O)c1cccnc1, the outcome is reported as “inactive”.
With Cc1cc(Cc2ccc(N)c(C)c2)ccc1N the outcome was “inactive”.
With CCC(C)N(C)C(=O)c1cc2ccccc2c(-c2ccccc2Cl)n1 (stereo not given) the outcome was “inactive”.
Oc1ccccc1O was tested, and the outcome was “inactive”.
C#CC(O)C(CC)CCCC (stereo not given) was tested, and the outcome was “inactive”.
In the case of S=c1[nH]c2ccccc2s1, the outcome is reported as “inactive”.
For COc1ccc(C(=O)Nc2nc3ccccc3c(NCc3ccccc3)c2C#N)cc1, the AC50 was 16.8 µM (active).
In the case of CCCCCCCCCC[N+](C)(C)[O-], the outcome is reported as “inactive”.
With C=CCc1ccc(OC)c(OC)c1 the outcome was “inactive”.
C/C=C/c1ccc(OC)cc1 was tested, and the outcome was “inactive”.
CCCCOC(=O)CCCCC(=O)OCCCC was tested, and the outcome was “inactive”.
In the case of CCCCC(CC)COP(=O)(OCC(CC)CCCC)OCC(CC)CCCC (stereo not given), the outcome is reported as “inactive”.
With O=C(O)CC(O)(CC(=O)O)C(=O)O the outcome was “inactive”.
With O=C1c2c(O)cccc2Cc2cccc(O)c21 the outcome was “inactive”.
Cc1ccc(C(C)(C)C)c(O)c1 was tested, and the outcome was “inactive”.
In the case of NC=O, the outcome is reported as “inactive”.
In the case of CS(=O)(=O)c1ccc([C@@H](C[C@H]2CCC(=O)C2)C(=O)Nc2cnccn2)cc1Cl, the AC50 is reported as 1.64 µM (active).
In the case of CCCCC(CC)COC(=O)CCCCCCCC(=O)OCC(CC)CCCC (stereo not given), the outcome is reported as “inactive”.
For Cc1occc(=O)c1O, the outcome was “inactive”.
CC(COCC(C)OC(=O)c1ccccc1)OC(=O)c1ccccc1 (stereo not given) was tested, and the outcome was “inactive”.
With O=C(NS(=O)(=O)/C=C/c1cccs1)c1ccc(F)cc1Br the outcome was “inactive”.
With CC(=O)CC(c1ccccc1)c1c(O)c2ccccc2oc1=O (stereo not given) the outcome was “inactive”.
Nc1nc(=S)c2[nH]cnc2[nH]1 was tested, and the outcome was “inactive”.
With CC(=O)OCC(COC(C)=O)OC(C)=O the outcome was “inactive”.
